# PrPC TRFRET: inhibitors of human cell surface prion protein PrPC, primary screen, cell-based, TR-FRET; TR-FRET read-out; inhibition, % at 13.8 µM; 370,000 compounds, 0.43% hits; in the data active = inhibition above about 24%; also: 0% = median of the test wells and 100% = reference compound wells
# Yp Topo-I inh: Yersinia pestis topoisomerase I inhibitors, primary screen, biochemical, cleavage product accumulation, plate reader, single point | DNA topoisomerase I (Yersinia pestis CO92) | Y. pestis Topo-I cleavage product accumulation | activity, % at 10 µM | 360,000 compounds, 0.064% hits | AID 504884, 2011; in the data active = activity above about 50%, passing the limit was not always enough
# GDH-TPI counter-1: GDH-TPI coupling enzyme inhibitors, primary screen, artefact control for M. tuberculosis FBA inhibitor project, biochemical, absorbance, full deck. GDH-TPI coupled enzyme counterscreen, NADH absorbance. inhibition, % at 4.8 µM. 360,000 compounds, 1.2% hits; in the data active = inhibition above about 30%;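 also: 0% = DMSO wells and 100% = wells lacking the enzyme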
# Mtb hypoxia inh: PubChem AID 1159583; 300,000 compounds, 0.1% hits; M. tuberculosis hypoxia-regulated fluorescent reporter, fluorescence; fluorescence inhibition, % (test concentration not listed); in the data active = fluorescence inhibition mostly above about 23%, no sharp cut-off; inactive = mostly below about 17%
# PrP 5UTR inh: inhibition of PrP 5' UTR reporter expression; inhibition, % (no concentration beside the values); cell-based PrP 5' UTR mRNA reporter, plate reader; 340,000 compounds, 0.35% hits; in the data active = inhibition above about 52%; also: 0 = median of the neutral control wells
# FBA Mtb inh: Mtb FBA enzyme inhibitors, primary screen, biochemical, fluorescence, strain H37Rv; Fructose-bisphosphate aldolase (Mycobacterium tuberculosis (strain ATCC 25618 / H37Rv)), …; purified M. tuberculosis FBA, fluorescence read-out; inhibition, % at 1 µM; 360,000 compounds, 2.3% hits; AID 588726, 2011;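 also: 0% = vehicle and 100% = reference inhibitor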
# Target sequence (P9WQA3 whole entry, looked up): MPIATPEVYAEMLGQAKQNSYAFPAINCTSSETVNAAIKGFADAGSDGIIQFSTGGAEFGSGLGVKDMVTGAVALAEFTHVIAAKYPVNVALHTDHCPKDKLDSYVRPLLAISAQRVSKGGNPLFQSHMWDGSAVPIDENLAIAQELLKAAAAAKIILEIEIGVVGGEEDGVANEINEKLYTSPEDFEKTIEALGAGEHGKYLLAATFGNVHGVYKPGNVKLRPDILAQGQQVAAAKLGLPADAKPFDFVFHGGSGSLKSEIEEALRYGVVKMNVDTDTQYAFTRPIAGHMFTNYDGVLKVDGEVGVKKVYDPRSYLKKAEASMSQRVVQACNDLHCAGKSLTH
# Mtb FBA confirm: M. tuberculosis aldolase blockers, biochemical, fluorescence, strain H37Rv, confirmation. shares compounds with FBA Mtb inh. purified M. tuberculosis FBA, fluorescence read-out. inhibition, % at 1 µM. 5,600 compounds, 78% hits. AID 651616, 2012;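 also: 0% = vehicle wells and 100% = reference inhibitor wells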
# GDH-TPI counter-2: GDH-TPI coupling enzyme inhibitors, artefact control for M. tuberculosis FBA inhibitor project, biochemical, fluorescence, high throughput | shares compounds with FBA Mtb inh | GDH-TPI coupled enzyme counterscreen | inhibition, % at 1 µM | 5,600 compounds, 81% hits; in the data active = inhibition above about 10%
# Starred values were filed as active, the others as inactive; · = no result shown; + = active, no number. Most compounds without a hit are left out; they make up all but 3.8% or so of the library. Rule as the data show it, unless noted: active = inhibition above about 27%; inactive = the rest.
SMILES,PrPC TRFRET,Yp Topo-I inh,GDH-TPI counter-1,Mtb hypoxia inh,PrP 5UTR inh,FBA Mtb inh,Mtb FBA confirm,GDH-TPI counter-2
Cn1cccc1C=NNC(N)=S,·,·,·,20.2,·,·,·,·
Cc1c(OCC(=O)N2CCC(C(=O)O)CC2)ccc2c3c(c(=O)oc12)CCCC3,-0.8,9.4,17.6,·,-20.2,66.1*,69.7*,57.7*
Cc1cc(C)n2cc(CSc3ncn[nH]3)nc2n1,6.2,7.3,2.5,2.0,-21.8,94.8*,1.2,-6.5
CS(=O)(=O)N(CC(=O)N/N=C/c1cc([N+](=O)[O-])ccc1Cl)c1ccccc1,-7.4,-4.1,-1.4,·,-13.1,-0.1,·,·
CCN(CC)C(=O)[C@H]1C[C@H](CC(=O)NC(C)(C)C)C(=O)N2CCc3c([nH]c4cc(-c5ccco5)ccc34)[C@]12C,6.4,2.7,8.3,-9.2,-11.2,37.8*,+,139.6*
CCC1CC2(C)NC(=O)c3c(sc4c3CC(C)(C)OC4)N2C1=O (stereo unspecified),1.6,-6.3,9.8,·,-4.1,39.1*,175.4*,111.8*
COc1cc(C2c3c([nH]c(=O)[nH]c3=O)Nc3ccc4ccccc4c32)cc(OC)c1OC (stereo unspecified),10.8,11.6,0.3,-4.6,-7.3,33.9*,90.5*,74.5*
CCCc1cc(=O)oc2cc(OCC(=O)N3CCC(C(N)=O)CC3)ccc12,0.5,-1.4,10.8,·,-9.5,26.1,·,·
Nc1nc2ccccc2cc1S(=O)(=O)c1ccccc1,-2.9,2.6,-2.5,·,-13.2,51.3*,115.7*,98.0*
O=C(COC(=O)c1ccccc1NCc1ccco1)Nc1ccc2c(c1)OCO2,11.3,9.0,11.9,·,-22.7,45.2*,64.0*,49.7*
CON=C(C)CCS(=O)(=O)c1ccccc1,·,·,·,-4.4,·,·,·,·
Cc1c(C)c2ccc(OCC(=O)N3CCN(c4ccccc4)CC3)cc2oc1=O,·,37.7,8.9,-4.1,-1.3,3.2,·,·
O=C1c2ccccc2NC(c2ccccc2)N1Cc1ccccc1 (stereo unspecified),-1.8,5.0,-7.7,-1.4,-15.0,63.1*,38.5*,15.1*
CN(C(=O)c1ccncc1)c1nnc(-c2ccccn2)s1,2.9,-3.9,-2.6,·,-28.7,47.6*,146.2*,132.7*
COCCSc1nc(N)c2c3c(sc2n1)CN(C)CC3,-3.3,-0.5,19.1,-0.5,-23.3,52.3*,70.2*,48.4*
N/C(=N\OC(=O)c1cc(Br)ccc1Cl)c1ccccn1,-4.6,5.4,5.5,·,-81.6,0.8,·,·
Cn1c(=O)oc(=O)c2ccccc21,9.3,0.3,17.0,0.1,-3.5,93.7*,134.9*,116.1*
Cc1cc(NN=Cc2ccccc2F)c2ccccc2n1,·,·,·,-1.1,·,·,·,·
Cc1cc(=O)oc2c(C)c(OCC(=O)N3CCN(C(=O)C4COc5ccccc5O4)CC3)ccc12 (stereo unspecified),9.1,13.7,16.5,-3.9,-8.7,32.2*,135.8*,118.2*
CCCn1c(-c2cc(OC)c(OC)c(OC)c2)nc2c1c(=O)[nH]c(=O)n2Cc1ccccc1,-0.6,2.7,-3.7,12.1,-12.1,40.8*,12.3,8.9
C=CCn1c(NC(=O)c2ccc(Br)o2)c(S(=O)(=O)c2ccccc2)c2nc3ccccc3nc21,2.6,-8.2,1.1,2.3,-24.5,49.6*,51.9*,47.1*
CC(C)(O)C1Cc2c(ccc3ccc(=O)oc23)O1 (stereo unspecified),·,·,·,5.0,·,·,·,·
CC(=O)Nc1ccc2c(c1)nc1n2CCN(C(C)c2ccccc2)C1 (stereo unspecified),-0.9,3.7,0.6,14.1,-14.3,69.1*,82.6*,72.0*
CN1CCN(S(=O)(=O)c2cccc(C(=O)NCc3ccc(Cl)cc3)c2)CC1,-3.8,-0.2,-6.3,6.5,-25.6,63.7*,47.8*,43.6*
Cc1sc(NC(=O)c2ccco2)c(C(=O)c2ccc(Cl)cc2)c1C,-2.8,3.6,4.7,1.3,-56.4,1.0,·,·
SMILES,PrPC TRFRET,Yp Topo-I inh,GDH-TPI counter-1,Mtb hypoxia inh,PrP 5UTR inh,FBA Mtb inh,Mtb FBA confirm,GDH-TPI counter-2
CCOC(=O)c1sc(Nc2nc3c(OC)cccc3s2)nc1C,-2.5,-8.3,0.9,-83.6,-35.9,66.0*,64.0*,56.7*
CC(C)NC(=O)COC(=O)c1ccc(Cl)c(S(=O)(=O)N2CCCC2)c1,-1.1,-5.9,7.3,17.8,-15.1,39.6*,123.7*,95.4*
O=C(Nc1ccc2c(c1)OCCO2)C1C(=O)Nc2ccccc2C(=O)N1C1CCCCC1 (stereo unspecified),-4.9,·,·,·,·,·,·,·
CSc1ccc(C=NN(C)S(=O)(=O)c2ccc(C)cc2)cc1,·,·,·,-4.2,·,·,·,·
CC(=O)O[C@@]12CO[C@@H]1C[C@@H](O)[C@@]1(C)C(=O)[C@H](O)C3=C(C)[C@@H](OC(=O)[C@H](O)[C@@H](NC(=O)c4ccccc4)c4ccccc4)C[C@@](O)([C@@H](OC(=O)c4ccccc4)C12)C3(C)C (stereo partly specified),7.3,9.5,-7.6,·,20.5,-2.0,·,·
CS(=O)(=O)c1ccc2nc(NC(=O)c3ccc(NS(=O)(=O)c4ccc(F)c(F)c4)cc3)sc2c1,2.6,6.7,59.8*,3.7,-13.2,71.0*,79.0*,81.8*
CC(C)CCNc1nc2c(cc1C#N)COC(C)(C)C2,9.7,11.0,3.1,·,-10.9,64.5*,192.3*,159.3*
O=C(NCCN1CCOCC1)c1cc(-c2ccc(Cl)s2)nc2ccccc12,-11.1,-4.4,21.1,-12.2,-18.0,92.6*,148.4*,116.0*
O=C(COc1c(Br)cc(Br)cc1Br)NN=Cc1ccco1,·,·,·,-3.8,·,·,·,·
CCOC(=O)c1ccc([N+]([O-])=Cc2ccccc2)cc1,·,·,·,3.8,·,·,·,·
Nc1ccc2c(c1)[nH]c(=O)c1ccccc12,4.3,-2.1,5.0,·,-8.9,69.1*,2.6,3.3
CC(=NNC(=O)c1ccc(Br)o1)c1cccc(NC(=O)c2ccc(C)o2)c1,·,·,·,3.3,·,·,·,·
CCCCn1c(NS(=O)(=O)c2ccccc2)c(C(=O)OCC)c2nc3ccccc3nc21,-3.8,15.3,15.5,4.9,-9.0,53.4*,193.9*,150.8*
CC(C)(C)NC(=O)C1CCC2C3CCC4NC(=O)C=C[C@]4(C)C3CC[C@]12C (stereo partly specified),·,·,·,-2.8,·,·,·,·
Fc1ccc2cc(-c3ccccc3)ncc2c1,3.5,-1.8,21.1,10.1,-74.5,49.2*,88.1*,71.3*
CC(C)c1nc(N2CCN(C(=O)c3ccco3)CC2)c(C#N)c2c1COC(C)(C)C2,4.9,24.6,5.2,6.2,-69.4,37.3*,+,+
COC(=O)C1NC(C(NC(=O)COc2ccccc2)C(=O)NCc2ccc(OC)cc2)SC1(C)C (stereo unspecified),·,·,·,21.6,·,·,·,·
COC(=O)CSc1nnc(-c2ccc(OC)cc2OC)o1,1.6,-0.4,3.3,10.0,-2.4,0.9,·,·
CC(C)(C)OC(=O)C(NC(=O)OCc1ccccc1)c1ccccc1 (stereo unspecified),·,·,·,2.9,·,·,·,·
Cc1ccc(C(=O)NN=Cc2cn(Cc3ccccc3)c3ccccc23)cn1,·,·,·,2.8,·,·,·,·
Cc1cc(=O)oc2c3c(cc(OCC(=O)N[C@@H](CC(C)C)C(=O)O)c12)OC(C)(C)CC3,-10.2,-2.5,11.2,10.2,-17.8,39.2*,39.3*,34.7*
CC1(C)Oc2cc3oc(C(=O)O)cc(=O)c3cc2-c2ccccc21,5.5,12.4,18.6,·,·,94.7*,19.2,6.2
